Screens (PubChem)
Compounds with a hit are over-represented: about 2.5% of the library has one in this group of screens.
D2 ag-1: agonists of human D2 dopamine receptor; P14416; HEK293 T-REx D2 cells, calcium flux agonist mode; activation, % at 2 µM; 340,000 tested, 0.53% active; AID 485358;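 active means activation over 3 SD above normal in the single-dose calcium agonist read, cut at about 30% in these data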; further: 0% is about no effect
Target sequence (P14416 whole entry, looked up): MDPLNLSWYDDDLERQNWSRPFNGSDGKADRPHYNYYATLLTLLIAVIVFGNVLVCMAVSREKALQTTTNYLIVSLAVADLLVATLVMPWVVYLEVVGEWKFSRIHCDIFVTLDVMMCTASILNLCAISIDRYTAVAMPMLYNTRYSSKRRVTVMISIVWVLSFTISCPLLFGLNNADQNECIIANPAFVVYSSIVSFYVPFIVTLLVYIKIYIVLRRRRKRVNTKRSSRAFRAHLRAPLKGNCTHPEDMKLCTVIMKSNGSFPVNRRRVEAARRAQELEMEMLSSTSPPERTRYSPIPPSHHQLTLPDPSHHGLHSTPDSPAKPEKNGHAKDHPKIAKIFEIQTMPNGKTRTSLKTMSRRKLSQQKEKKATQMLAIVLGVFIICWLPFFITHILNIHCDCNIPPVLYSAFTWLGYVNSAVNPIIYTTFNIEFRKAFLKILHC
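HEK293 Trex D2 cells, tetracycline-induced, o/n 30 C 5% CO2; no-wash Ca dye, RT 30–90 min; 10-cycle baseline, 23 nl cpd added, kinetic Ca read 180 s; agonist hits = positive Ca response.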
D2 ag-2: activates the human D2 dopamine receptor | P14416 | AID 624465 | activation, % (concentration not given with the values) | 360,000 tested, 0.084% active | DiscoveRx PathHunter D2 beta-arrestin, luminescence, 90 min; 100% = 57 uM dopamine signal; in the data active means activation above about 40%; inconclusive means between about 15% and that limit
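Agonist mode: compounds alone added to overnight-plated D2 PathHunter cells for 90 min at 37 C, with 57 uM final dopamine (EC100) defining full response. Beta-arrestin recruitment detected by chemiluminescent reagent, read after 1 h at ambient temperature.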
Anesthetic bind: binds horse apoferritin like a general anesthetic; P02791; 350,000 tested, 0.074% active; Potency, µM (series often up to 77.5 µM), for inactives: at the highest dose activity change, negative = displacement, hits mostly inhibitors; AID 485281; apoferritin/1-aminoanthracene competitive binding, fluorescence; active means well fitted inhibition curve with a large enough effect; inconclusive means small, poorly fitted or top-dose-only effect; inactive means no such curve, though single readings can be large or run the other way; further: potency means the concentration at half of the fitted maximal effect; on the % scale 0 is the no-effect control and ±100 the full control effect; nearly all actives have a fitted effect of over 20% in size
Target sequence (P02791 2-175 limits assumed): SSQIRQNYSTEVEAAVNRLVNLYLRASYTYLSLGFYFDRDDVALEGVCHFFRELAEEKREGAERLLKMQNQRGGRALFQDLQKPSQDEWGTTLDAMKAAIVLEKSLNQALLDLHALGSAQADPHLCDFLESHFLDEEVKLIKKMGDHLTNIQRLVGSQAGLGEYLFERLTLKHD
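In PBS, apoferritin at 10 uM is loaded with 1-AMA from a 50% saturated solution. After 10 min of compound exposure at ambient temperature, reduced 535 nm fluorescence indicates probe displacement.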
D2 antagonist: D2 dopamine receptor (human) antagonism; P14416; HEK293 TREx D2 cells, calcium flux, dopamine EC80; inhibition, % at 10 µM; 340,000 tested, 2% active; AID 485344; in the data active means inhibition above about 30%; inactive means below that, where a call was filed; further: 0% is about no effect
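Measurement of antagonist activity uses fluorescent calcium dye in inducible HEK293 T-REx D2 cells: 10 s baseline, compound addition with 180 s read, EC80 dopamine addition with a further 180 s read.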
D2 PAM-1: human D2 receptor positive allosteric modulation. potentiation, % (concentration not given with the values). 360,000 tested, 0.23% active. DiscoveRx D2 beta-arrestin cells, luminescence, 90 min; 100% = 57 uM dopamine signal; in the data active means potentiation above about 50%; inconclusive means mostly about 30% to 49%
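PathHunter D2 cells, attached overnight at 37 deg C, received compound in DMSO plus dopamine at EC20 (50 nM final) for 90 min at 37 deg C. Beta-arrestin recruitment was read as luminescence after 1 h with detection reagent at ambient temperature.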
D2 PAM-2: D2 dopamine receptor (human) potentiation | 340,000 tested, 0.34% active | HEK293 T-REx D2, calcium flux, EC20 dopamine potentiation | potentiation, % at 10 µM | P14416;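 active means potentiation over 3 SD above the plate norm, cut at about 30% in these data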; further: 0% is about no effect
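Potentiation of an EC20 dopamine calcium response measured kinetically over 180 s, after a preceding 180 s compound-only read flagging agonists. Cells: inducible Hek293 Trex D2 line, 4000/well, cultured overnight at 30 C before dye loading.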
Starred values were filed as active, the others as inactive; ? = inconclusive; . = not tested or not shown.

SMILES | D2 ag-1 | D2 ag-2 | Anesthetic bind | D2 antagonist | D2 PAM-1 | D2 PAM-2
CCN(CC)c1ccc2cc(C(=O)Nc3ccccn3)c(=O)oc2c1 | 39.4* | -0.2 | 6.7% | 1.7 | 0.3 | 4.6
CCO[C@@H]1OC(C(=O)Nc2ccccc2)=C[C@H](c2ccc(C(F)(F)F)cc2)[C@H]1CCCO | 0.7 | -2.4 | -7.5% | 3.5 | -10.4 | -2.7
COc1ccc(NC2CCCN(C(=O)CCc3cccc(F)c3)C2)cc1 (stereo unspecified) | -1.1 | -1.2 | -11.2% | 1.3 | -22.7 | -8.9
Cc1[nH]c(=O)nc(SCc2cccc(Cl)c2)c1C#N | -1.9 | -3.1 | ? | 6.8 | 10.2 | 5.9
Cc1ccc(NC(=O)C2(C)CCN2C(=O)Cc2ccc(C(C)(C)C)cc2)cc1C (stereo unspecified) | . | -5.2 | . | . | -3.4 | .
O=C(COC(=O)CCNS(=O)(=O)c1ccccc1F)Nc1nnc(-c2ccccc2)o1 | -0.8 | -5.6 | . | 31.5* | 9.4 | -7.6
O=C(Nc1cccnc1)c1c(O)c2cccc3c2n(c1=O)CC3 | . | -1.0 | 5.7% | . | -1.3 | .
COC(=O)C(CC(C)C)N1CCC(=O)c2ccccc2S1(=O)=O (stereo unspecified) | -0.8 | -0.2 | -6.3% | 51.6* | -6.8 | 8.2
O=C1CCCC(=O)N1c1ccc(N2CCOCC2)c([N+](=O)[O-])c1 | 0.3 | -3.9 | -2.7% | -1.3 | -5.1 | 0.2
Cc1ccccc1-c1nn(-c2ccccc2)cc1C(=O)NCC(c1ccco1)N1CCCC1 (stereo unspecified) | 0.5 | 1.6 | . | 2.4 | -5.9 | -24.4
CCCCN1C(N)=NC[C@H]1Cc1ccc(O)cc1 | -0.1 | -5.1 | -7.3% | 47.7* | -9.4 | -4.1
O=C(CSc1nc(C2CC2)nc2ccccc12)N1c2ccccc2Sc2ccc(C(F)(F)F)cc21 | 0.9 | 3.6 | -11.7% | 4.4 | 59.9* | -9.4
COC(=O)c1ccc(CN2C(=O)NC3(CCC(C)CC3)C2=O)o1 (stereo unspecified) | 0.7 | 1.1 | -16.9% | 4.7 | -1.3 | -15.8
COc1ccc(N(C(=O)CNC(=O)c2ccco2)C(C(=O)NC2CCCCC2)c2cccnc2)cc1 (stereo unspecified) | 0.5 | 2.1 | 4.5% | 38.1* | 0.4 | 19.7
Cn1c(=O)cc(OCCCC(=O)NCCN2CCN(c3ccccc3F)CC2)c2ccccc21 | 32.5* | -2.4 | -4.6% | 35.6* | -9.1 | -24.9
CN1CCCC(C(=O)Nc2cccc(Cl)c2)CC1 (stereo unspecified) | . | -2.1 | . | . | -11.0 | .
Fc1c(F)c(F)c(NC2=NCCCCC2)c(F)c1F | -1.0 | -6.0 | -10.0% | -3.7 | -7.4 | -9.6
CCCCCCc1cc2cc(/C(N)=N/NC(=O)c3ccncc3)c(=O)oc2cc1O | 34.4* | 3.2 | . | -1.9 | -6.5 | 13.9
CN(C1CCCC1)C1CCN(C(=O)CNC(=O)/C=C/c2ccc(F)cc2)CC1 | 2.2 | -2.1 | -1.5% | 84.8* | -2.9 | -3.2
Brc1cnc2nc(SC/C=C/c3ccccc3)[nH]c2c1 | -0.7 | 7.6 | 6.2% | 2.8 | -11.5 | 0.1
N#C/C(=C/c1ccc(N2CCCCC2)o1)C(=O)Nc1ccc2ccccc2c1 | 105.5* | -9.1 | -13.7% | 47.0* | -17.2 | -14.8
O=C(CSc1nnnn1Cc1ccccc1)NCCc1ccccc1 | -1.8 | -3.0 | -12.3% | 31.9* | 1.9 | -0.9
COc1ccc(Oc2c(C)oc3cc(OC(=O)N4CCOCC4)ccc3c2=O)cc1 | 0.3 | 0.3 | -2.8% | 4.4 | -5.6 | 41.6*
CC(C)C[C@H]1CN=C(Nc2ccccc2)N1CCC1CCCC1 | -0.2 | -1.8 | -9.9% | -16.8 | -23.9 | 5.7
COc1ccc(NC(=O)CC2C(=O)N(c3ccc(Cl)cc3)C(=S)N2NC(=O)c2cccc(F)c2)cc1 (stereo unspecified) | -0.1 | -4.0 | -20.9% | -10.0 | -34.1 | -8.6
SMILES | D2 ag-1 | D2 ag-2 | Anesthetic bind | D2 antagonist | D2 PAM-1 | D2 PAM-2
COC(=O)c1ccccc1NC(=O)NCc1ccccn1 | -4.6 | -3.6 | 2.9% | 7.4 | -8.4 | -3.2
COc1ccc(CCNC(=O)Cn2nnc(C(=O)Nc3ccc(Br)cc3)c2N)cc1OC | 0.9 | 12.6 | -12.3% | -42.7 | -2.0 | 56.2*
O=C(c1cc(F)ccc1F)C1CCCN(C(=O)CCc2cnccn2)C1 (stereo unspecified) | -2.1 | 1.6 | -7.3% | 37.9* | -6.5 | -3.6
Cc1ccc(C(C)C)c(OCc2ccc(C(=O)Nc3ccc(S(N)(=O)=O)cc3C)o2)c1 | 0.6 | . | -22.2% | . | . | -0.8
CC(=O)Nc1ccc(S(=O)(=O)NC(C(=O)O)C(C)C)cc1 (stereo unspecified) | . | -2.2 | . | . | -11.4 | .
COC(=O)c1ccn(CSc2cc(Cl)ccc2Cl)n1 | 1.1 | 2.7 | . | 41.8* | -1.9 | -0.8
c1coc(CNC2CCCCCCC2)c1 | -0.1 | -2.1 | -22.8% | -5.3 | 20.6 | 0.7
Cc1ccc(C(=O)O)cc1NC(=O)c1cccs1 | -0.3 | 0.9 | 40.1% | 43.8* | 10.3 | 4.5
CCOC(=O)C(=O)N(C)c1c(CC)nc2c(OCc3ccc(Cl)cc3)cccn12 | . | -1.5 | . | . | -6.7 | .
CC/C(=N/Nc1ccccc1)c1cnnc(-c2ccccc2)n1 | 0.0 | -1.7 | -7.5% | -4.1 | -16.5 | -3.6
CCN(CC(=O)Nc1c(F)cccc1F)C(=O)C1COc2ccccc2O1 (stereo unspecified) | 0.0 | 0.6 | . | 35.7* | 0.2 | 9.4
Cc1cccc2c1OCC/C2=N\NC(=O)COc1ccccc1 | . | -2.2 | ? | . | -12.1 | .
Cc1ccc(NC(=O)CN(C)C(=O)c2cccc(S(=O)(=O)NCc3cccs3)c2)cc1 | -0.3 | 4.2 | . | -22.3 | -5.9 | -19.3
COc1ccccc1C1SCCN1S(C)(=O)=O (stereo unspecified) | -1.7 | 0.3 | 11.2µM* | 7.7 | 11.6 | 6.8
O=C(NCc1ccc(Cl)cc1)C1CCCN(c2cnccn2)C1 (stereo unspecified) | -1.3 | -3.1 | 3.3% | 36.2* | -10.7 | -3.8
CCSC1=N/C(=C\c2ccc(OC)cc2)C(=O)N1 | 0.3 | -2.1 | 3.9% | 0.6 | -23.8 | 12.2
Cc1nnc(N2C(=O)c3cccc4c([N+](=O)[O-])ccc(c34)C2=O)s1 | 1.7 | 4.1 | -9.3% | -4.9 | 61.8* | -2.1
COc1cccc(-c2cnc(C(O)c3ccc(C)cc3)[nH]2)c1 (stereo unspecified) | . | -4.0 | . | . | -20.0 | .
CCOC(=O)c1ccc(NC2=CC(=O)C(=O)c3ccccc32)cc1 | -0.3 | 9.8 | -13.9% | -7.8 | 111.8* | -6.2
O=C(Nc1cccc(S(=O)(=O)N2CCCCCC2)c1)c1ccc(=O)[nH]c1 | 0.5 | -1.0 | . | 2.9 | 10.1 | 2.5
O=C(COC(=O)CCNS(=O)(=O)c1ccccc1)NC(=O)Cc1ccccc1 | 0.1 | 5.3 | . | 36.6* | 0.4 | -10.3
O=C(c1cccs1)N1CCN(c2ncccn2)CC1 | 0.2 | -1.6 | 0.1% | 15.4 | 2.2 | -10.1
CCOc1ccccc1N1CCN(Cc2ccc(OC)c(OC)c2)CC1 | -2.3 | -1.4 | -3.1% | 94.4* | 0.5 | -27.1
